The term AC50 denotes the midpoint of the concentration-response curve, whichever way the signal moves.

In all, about 16,000 compounds went through this assay and about 5,700 (36%) were called active. Roughly 24% stayed inconclusive and do not appear here. The list shows a part of the results. Values without a mark were called inactive. Calls follow the shape of the dose curve; as a rule, active = well fitted curve in the direction sought with a large enough effect; inconclusive = small, poorly fitted or top-dose-only effect, or effect the other way; inactive = no such curve, though single readings can be large or run the other way.
% is scaled to controls: 0 for no effect and ±100 for the full control effect.

Cytochrome P450 1A2 (Homo sapiens), sequence (P05177 whole entry, looked up): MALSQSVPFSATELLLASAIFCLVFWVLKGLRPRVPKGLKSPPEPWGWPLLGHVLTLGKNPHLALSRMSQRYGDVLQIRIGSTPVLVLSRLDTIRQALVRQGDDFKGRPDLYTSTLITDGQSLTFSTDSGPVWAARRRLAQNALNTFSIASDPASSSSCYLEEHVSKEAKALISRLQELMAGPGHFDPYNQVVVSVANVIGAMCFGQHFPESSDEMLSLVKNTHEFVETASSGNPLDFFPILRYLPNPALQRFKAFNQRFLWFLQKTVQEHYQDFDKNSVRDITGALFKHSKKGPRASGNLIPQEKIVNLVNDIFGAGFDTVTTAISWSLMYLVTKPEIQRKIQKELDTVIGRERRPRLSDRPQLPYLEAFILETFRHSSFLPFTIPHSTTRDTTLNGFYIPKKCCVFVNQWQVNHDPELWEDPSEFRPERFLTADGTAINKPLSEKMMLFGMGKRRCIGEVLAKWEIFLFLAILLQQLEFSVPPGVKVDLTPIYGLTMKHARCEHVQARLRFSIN

This assay has as its target Cytochrome P450 1A2 (Homo sapiens) (UniProt P05177). Put plainly: Cytochrome panel assay with activity outcomes. The settings on record: recombinant CYP, pro-luciferin dealkylation, luminescence, p450-cyp1a2; series mostly up to 57.1 µM; activity, negative = inhibition: at the top concentration. On the procedure:
The P450 gene superfamily is involved in the metabolism and clearance of xenobiotics. This assay used various human CYP P450 isozymes to measure the dealkylation of various pro-luciferin substrates to luciferin. The luciferin is then measured by luminescence after the addition of a luciferase detection reagent. Pro-luciferin substrate concentration in the assay was equal to its KM for its CYP P450 isozyme. Inhibitors and some substrates limit the production of luciferin, and decrease measured luminescence.
NCGC Assay Protocol Summary:
1, Reagent, 2 uL, Isozyme and Pro-Luciferin
2, Library compounds, 23 nl, 40 uM to 0.24 nM dilution series
3, Controls, 23 nl, Isozyme specific inhibitor
4, Reagent, 2 uL, NADPH regeneration solution
5, Incubation time, 60 min, Isozyme specific temperature
6, Reagent, 4ul, Detection reagent
7, Incubation time, 20 min, Isozyme specific temperature
8, Detection, 1 sec, ViewLux luminescent read
The luciferase-based P450-GloTM Screening Systems were obtained from Promega (Madison, WI) for CYP 1A2 (V9770), CYP 2C9 (V9790), CYP2 C19 (V9880), CYP 2D6 (V9890), and CYP 3A4 Luciferin-PPXE (V9910) and were adapted for 1,536-well microplates and an automated protocol. The control compounds furafylline for 1A2 (F124), sulfaphenazole for CYP 2C9 (S0758), ketoconazole for CYP 2C19 (K1003), quinidine for 2D6 (Q3625), and ketoconazole for 3A4 (K1003) were purchased from Sigma Aldrich (St. Louis, MO). Recombinant P450 enzymes were obtained from baculovirus constructs expressed in insect cells (BD/Gentest).
Medium-binding white solid Kalypsys plates used. Mixtures kept on ice. 1A2: 10 nM 1A2, 100 uM Luc-ME, 100 mM KPO4; 2C9: 10 nM 2C9, 100 uM Luc-H, 25 mM KPO4; 2C19: 5 nM 2C19, 10 uM Luc-H EGE, 50 mM KPO4; 2D6: 5 nM 2D6, 30 uM Luc-ME EGE, 100 mM KPO4; 3A4: 10 nM, 25 uM Luc-PPXE. All amounts are reflected in their final concentration, working concentration is 2x.
NADPH regeneration solution: 1.3 mM NADP+, 3.3 mM glucose-6-phosphate, 3.3 mM MgCl2, 0.4 U/mL glucose-6-phosphate dehydrogenase for all isozymes, 200 mM KPO4 for 3A4. Mixture prepared at RT but kept on ice during automated run.
RT incubation in auxilliary plate hotel for 1A2, 2D6, and 3A4; 37C for 2C9 and 2C19.
Keywords: P450, CYP1A2, CYP2C19, CYP2C9, CYP2D6, CYP3A4, Luciferase, MLSMR, MLSCN, NIH Roadmap, qHTS, NCGC
Consider `C[C@H](Oc1ccccc1)C(=O)N[C@@H]1C(=O)N2[C@@H]1SC(C)(C)[C@@H]2C(=O)O`, for which the activity, negative = inhibition is -7.23% [at 25.6 µM].
For the compound `C=CCn1c(SCC(=O)NC2CCCCC2)nnc1C1CCCCC1`, the “activity, negative = inhibition” value is 1.5%.
Turning to `COc1cccc(C(c2c(C)[nH]n(-c3ccccc3)c2=O)c2c(C)[nH]n(-c3ccccc3)c2=O)c1O`, the AC50 is 7.08 µM (active).
On the same count and under the same terms, in the case of `CCNc1ncc2nc(-c3cn(C)c4ccccc34)c(=O)n(Cc3cccs3)c2n1` it was 6.31 µM (active).
For `CN1CCC(=C2c3ccccc3CCc3sccc32)CC1`, the activity, negative = inhibition was -6.82% [at 25.6 µM].
Take `O=C(Oc1ccccc1)N1CCC2(CC1)CN(c1ccccn1)C2`: the “activity, negative = inhibition” value was -19.3%.
As to `CC(C)NC(=O)c1ccc(-c2cccc(C(F)(F)F)c2)o1`, the concentration at half-maximal activity (AC50) is 0.398 µM (active).
Turning to `N=c1nc(N)nc(N)n1-c1ccc(S(N)(=O)=O)cc1`, the activity, negative = inhibition was -3.8% [at 2.29 µM].
On to `N=C(N)SCCc1ccc(OCc2ccc([N+](=O)[O-])cc2)cc1`, for which the half-maximal activity concentration (AC50) is 31.6 µM (active).
Consider `FC(F)(F)c1cc(C(F)(F)F)c2ccc(N/N=C/c3cccc(Cl)c3)nc2n1`, for which the half-maximal activity concentration (AC50) was 2.51 µM (active).
As to `CSc1nsc(SC)c1NC(=O)OCC1CCCO1` (stereo not drawn), the AC50 is 20 µM (active).
As to `CC[C@@H](C)[C@H]1O[C@]2(CC[C@@H]1C)C[C@@H]1C[C@H](C/C=C(/C)[C@H](O[C@@H]3C[C@H](OC)[C@H](O[C@@H]4C[C@H](OC)[C@@H](O)[C@H](C)O4)[C@H](C)O3)[C@@H](C)/C=C\C=C3CO[C@@H]4[C@H](O)C(C)=C[C@@H](C(=O)O1)[C@]34O)O2` (tested in a mixture with another compound), the “activity, negative = inhibition” value is -15.8%.
In the case of `Cc1nn(Cc2ccc(Cl)cc2)c(C)c1NC(=O)Cn1nc([N+](=O)[O-])c(Cl)c1C`, the “activity, negative = inhibition” value is -24.4%.
The same measure, in the same setting: in the case of `O=C(c1cnccn1)N1CCC2(CC1)CCN(c1ccccn1)CC2` it was -13.1%.
Same read-out and setting: in the case of `CC1=C(C(=O)Nc2ccccc2)C(c2ccco2)NC(=S)N1` (stereo not drawn) it was -11.4%.
With `CCOc1ccc(-n2c(SCC(=O)Nc3ccc4c(c3)OCCO4)nc3c(c2=O)SCC3)cc1`, the “activity, negative = inhibition” value is -12.3%.
`CC(=O)NNC(=O)C(O)(c1ccccc1)c1ccccc1`: the “activity, negative = inhibition” value is 11.7%.
Take `Cc1ccccc1/C=C1\OC(=O)c2ccccc21`: the AC50 is 1.26 µM (active).
With `Cc1ccc(NC(=O)Cn2nc([N+](=O)[O-])c(Br)c2C)cc1C`, the AC50 was 12.6 µM (active).
Consider `O=C(Nc1ccc(-c2nc3ccccc3o2)cc1)c1ccc(N2CCOCC2)c([N+](=O)[O-])c1`, for which the “activity, negative = inhibition” value was -22.7%.
The same measure, in the same setting: for `CC(C)NC(=O)N1CCC2(CC1)CCN(C(=O)c1cccc(F)c1)CC2` the value was 17.5%; for `CCCCCCCCOC1OC(CO)C(O)C(O)C1NC(C)=O` (stereo not drawn), 9.81%.
Consider `CCOC(=O)N1CCN(C(=O)c2cnc3n(c2=O)CCS3)CC1`, for which the “activity, negative = inhibition” value is 5.62%.
`COc1ccc2[nH]cc(CCNc3ccnc(-c4ccc(C(=O)N(C)C)cc4)n3)c2c1`: the AC50 was 12.6 µM (active).
The same measure, in the same setting: in the case of `O=C(c1cccc(F)c1)N1CCC2(CCN(Cc3nccs3)CC2)CC1` it was 1.58 µM (active).
For the compound `Cc1ccccc1N(C(=O)Cc1cccs1)C(C(=O)NCC1CCCO1)c1cccnc1` (stereo not drawn), the “activity, negative = inhibition” value was -0.125%.
As to `Cn1c(=O)c2[nH]c(C3CCCC3)nc2n(C)c1=O`, the half-maximal activity concentration (AC50) was 12.6 µM (active).
On the same count and under the same terms, in the case of `CC(=O)c1cccc(NC(=O)CSCc2ccccc2)c1` it was 2 µM (active).
Take `CC(C)=CC(=O)Nc1nnc(C(C)C)s1`: the AC50 was 15.8 µM (active).
Turning to `N#Cc1ccc(CN2CCCC3(CCN(C(=O)c4cccc(F)c4)CC3)C2)cc1`, the “activity, negative = inhibition” value was 1.62%.
On the same count and under the same terms, in the case of `Nc1nc(N)c2[nH]c(CNc3ccc(C(=O)O)cc3)nc2n1` it was -9.57% [at 11.4 µM].
Take `Cc1ccc(-n2c(C)nc3c(cnn3-c3ccc(F)cc3)c2=O)cc1C`: the AC50 is 2.51 µM (active).
For the compound `O=c1c(-c2cccc(Cl)c2)nc2cncnc2n1C1CC1`, the AC50 is 0.631 µM (active).
Same read-out and setting: in the case of `C=CCOc1cccc(CNn2cn[nH]c2=S)c1` it was 3.16 µM (active).
On the same count and under the same terms, for `Cc1cc(Nc2ccc(Cl)cc2)nc(N)n1` the value was 10 µM (active).
Regarding `COC(=O)C/C=C\[C@@H](C)[C@@H](/C=N\OC[C@@H](O)[C@H]1O[C@H]2OC(C)(C)O[C@H]2[C@@H]1O)OC`, the activity, negative = inhibition was -15.6% [at 11.4 µM].
Same read-out and setting: for `CC(=O)/C(=N\N=C(N)N)c1ccccc1` the value was -17.2% [at 2.29 µM].
Same read-out and setting: in the case of `CC[C@@]1([N+](=O)[O-])C[C@H]2C=C[C@@H]1C2` it was -12.9% [at 2.29 µM].
For the compound `CCCCOC(=O)Nc1ccccc1C(=O)OC`, the concentration at half-maximal activity (AC50) was 2 µM (active).
Take `C/C(=N\N1CCN(C2c3ccccc3-c3ccccc32)CC1)c1cccnc1`: the AC50 is 12.6 µM (active).
With `CN(C)c1ccc(-c2nccc(NCCN3CCOCC3)n2)cc1`, the concentration at half-maximal activity (AC50) is 1.26 µM (active).
As to `CC1Cc2ccccc2N1C(=O)Cn1cc([N+](=O)[O-])cn1` (stereo not drawn), the “activity, negative = inhibition” value was -18.3%.
Take `O=C1[C@H]2[C@H]3[C@H](O)[C@H](O)C/C(=N/OCc4ccccc4)[C@H]3CC[C@@H]2C(=O)N1Cc1ccc2c(c1)OCO2`: the activity, negative = inhibition was -4.06% [at 11.4 µM].
Same read-out and setting: in the case of `CC1(C)O[C@@H]2O[C@H]([C@H](O)CO/N=C3/[C@H]4O[C@@H]4[C@@H](O)[C@H]4[C@H]3CCn3c(=O)n(-c5ccccc5)c(=O)n34)[C@@H](O)[C@@H]2O1` it was -7.71% [at 11.4 µM]; in that of `CCCn1nc(C(=O)NCC(C)(C)N2CCOCC2)c2ccccc2c1=O`, -25.2%.
Same read-out and setting: in the case of `CC(C)c1ccccc1S(=O)c1ccccc1C(C)(C)O` (stereo not drawn) it was -10.7% [at 2.29 µM].
`Cc1ccc(-n2[nH]c(=O)c3cccnc32)cc1`: the half-maximal activity concentration (AC50) is 2.51 µM (active).
With `O=C(O)CC[C@@H](NC(=O)c1ccccc1C(=O)O)C(=O)O`, the “activity, negative = inhibition” value is -2.07%.

Values taken from PubChem BioAssay AID1851 (National Center for Advancing Translational Sciences (NCATS), 2009).
